# Measured values reported in PubChem BioAssay.
# Several values for one entry are separate records, joined by “and”; a condition that tells them apart may be missing. Equal values may be shown once. A structure can be active in one record and inactive in another. Activity calls are given as the source filed them. Unless noted, no stated cut-off is given here; in the data, active means inhibition above about 80%; inactive means the rest.
# Tests used:
# [1] = growth inhibition, single agents and combos, LFS_MB_1R, cell-based, cisplatin or BGB combos, synergistic combos for chromothripsis tumors (AID 1671452); conditions: LFS_MB_1R medulloblastoma cells, stronger effect = higher value;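 further: cells exposed for 96 hours before readout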
# [2] = growth inhibition, single agents and combos, CRL2098, cell-based, BGB or cisplatin IC20 combos, synergistic combos for chromothripsis tumors (AID 1671454); conditions: CRL2098 osteosarcoma cells, drug combinations, stronger effect = higher value;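 further: cells exposed for 96 h before readout; 0% = vehicle DMSO and 100% = killing by high DMSO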
# [3] = growth inhibition, single agents and combos, HD-MB03, cell-based, BGB or cisplatin IC20 combos, synergistic combos for chromothripsis tumors (AID 1671455; in the data active means inhibition above about 83%;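 further: 0% = vehicle DMSO and 100% = high DMSO as cytotoxic control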); conditions: HD-MB03 medulloblastoma cells, stronger effect = higher value
# [4] = growth inhibition, single agents and combos, UWB1.289, cell-based, BGB or cisplatin combos, synergistic combos for chromothripsis tumors (AID 1671456); conditions: UWB1.289 ovarian carcinoma cells, stronger effect = higher value;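 further: cells exposed to compound for four days; 0% = vehicle DMSO and 100% = killing by high DMSO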
# [5] = growth inhibition, single agents and combos, LFS_MB_2R, cell-based, cisplatin combos, synergistic combos for chromothripsis tumors (AID 1671457); conditions: LFS_MB_2R medulloblastoma cells, stronger effect = higher value;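 further: cells exposed to compound for four days before readout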
# [6] = UWB1.289_BRCA1 ovarian cancer growth, cell-based, BGB or cisplatin combinations (AID 1671459); conditions: UWB1.289 BRCA1 ovarian carcinoma, drug combinations, stronger effect = higher value
# [7] = drug combination toxicity in non-malignant astrocytes – cell-based, BGB or cisplatin IC20 combos, cytotoxicity control for chromothriptic childhood tumor combination screen (AID 1671460); conditions: Human astrocytes, viability inhibition, drug combinations, at 0.5 µM, stronger effect = higher value;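 further: cells exposed to compounds for 96 hours before viability readout; 0% = vehicle and 100% = killing control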
# [8] = CRL1545 cell growth, single agent and combined, cisplatin and BGB IC20 combos (AID 1671464); conditions: CRL1545 osteosarcoma cells, stronger effect = higher value;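 further: cells exposed to compound for 96 hours before readout; 0% = vehicle DMSO and 100% = high DMSO killing control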
# [9] = liver-stage malaria parasite load reduction – cell-based, known kinase inhibitor set, luminescence, hepatoma host viability (AID 624392; call rule not given here;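 further: infected cells incubated roughly two days before readout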); conditions: Plasmodium liver stage in hepatoma cells, luciferase luminescence, concentration not given here; liver cell % of control: measured here: host liver cell viability; parasite % of control: stronger effect = lower value
# [10] = chitosan synthesis blockers in C. neoformans – flow cytometry, Cibacron Brilliant Red staining (AID 1347148; call rule not given here;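 further: compound exposure lasted three days at 37 degrees C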); conditions: Cryptococcus neoformans chitosan, stronger effect = lower value; at 10 µM unless noted
# [11] = P. berghei load reduction in hepatocytes – cell-based, HepG2, luciferase luminescence, HepG2 viability, primary screen (AID 624349; in the data active means parasite load remaining mostly below about 12%, no sharp cut-off; inactive means mostly above about 10%;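 further: 100% = mean of DMSO negative control wells on the same plate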); conditions: P. berghei liver stage in HepG2, luciferase luminescence, concentration not given here; parasite load remaining: stronger effect = lower value; viability: measured here: HepG2 viability without parasites
# [12] = compounds altering circadian rhythm period length – cell-based, LOPAC library, luminescence reporter (AID 2774; call rule not given here;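 further: values are relative to mean of DMSO wells on each plate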); conditions: circadian reporter cells, at 7 µM, actives lie on both sides
# [13] = compounds altering viability of human ES cells (AID 493140; call rule not given here;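 further: cells exposed to compounds for four days before counting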); conditions: human embryonic stem cell survival screen; stronger effect = higher value
# [14] = test system: Hepatitis C virus NS3 helicase; test: blockers of NS3h binding to ssDNA – biochemical, fluorescence polarization, LOPAC1280 library, primary screen (AID 687035; in the data active means inhibition above about 37%); conditions: Purified HCV NS3 helicase, Cy5-dT15 ssDNA binding fluorescence polarization; stronger effect = higher value; concentration not given here
# [15] = compounds altering Cy5-DNA-NS3h complex signal – biochemical, LOPAC1280, artefact control for HCV NS3 helicase inhibitor project (AID 687037; call rule not given here); conditions: Cy5-DNA-NS3h complex fluorescence interference counterscreen
# [16] = blockers of cellular phospholipid synthesis – cell-based, LOPAC library, screen 4, primary screen (AID 1347384; call rule not given here); conditions: animal cells, phospholipid biosynthesis inhibition screen; at 10 µM
# [17] = galactose survival enhancers in mitochondrial complex I cybrids – cell-based, galactose medium, ATP luminescence, primary screen (AID 1645843;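 active means z-score of at least 1.8 in each of two replicates, scored against plate mean and spread of sample wells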;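 further: positive z means more ATP and so rescue of galactose-driven cybrid death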); conditions: complex I mutant cybrid cells, 72 h, stronger effect = higher value
# [18] = measured here: combination with BGB IC40, at 0.05 µM
# [19] = measured here: combination with cisplatin, at 0.5 µM
# [20] = measured here: combination with cisplatin, at 5 µM
# [21] = measured here: combination with BGB at IC20, at 0.5 µM
# [22] = measured here: combination with cisplatin at IC20, at 0.5 µM
# [23] = measured here: combo with BGB at IC20, at 0.5 µM
# [24] = measured here: combo with cisplatin at IC20, at 0.5 µM
# [25] = measured here: inhibition with BGB combination, at 0.05 µM
# [26] = measured here: inhibition with cisplatin combination, at 0.05 µM
# [27] = BGB combination, concentration series, at 5 µM
# [28] = cisplatin combination, concentration series, at 5 µM
# [29] = measured here: combo with BGB IC20
# [30] = measured here: combo with cisplatin IC20
# [31] = measured here: with BGB IC20 combination, at 0.5 µM
# [32] = measured here: with cisplatin IC20 combination, at 0.5 µM
smiles,measurement,setting,value
COc1ccc(-c2nc(N3CCOCC3)c3sc(CN(C)c4ncc(C(=O)NO)cn4)cc3n2)cn1,inhibition,[1]; at 0.5 µM,93% (active) and 88.4% (active)
same,inhibition,[1]; [18],27.1% and 15.8%
same,inhibition,[1]; [19],91.8% and 93.4%
same,inhibition,[1]; [20],100% and 102%
same,inhibition,[2]; at 0.5 µM,77.2% (inactive) and 40.2% (inactive)
same,inhibition,[2]; [21],83.7% and 62.7%
same,inhibition,[2]; [22],71.6% and 16.5%
same,inhibition,[3]; at 0.5 µM,99.8% (active)
same,inhibition,[3]; [23],99.7%
same,inhibition,[3]; [24],99.9% and 99.8%
same,inhibition,[4]; at 0.5 µM,74.5% (inactive) and 79.8% (inactive)
same,inhibition,[4]; [25],5.77% and 13.7%
same,inhibition,[4]; [26],-4.75% and -1.55%
same,inhibition,[5]; at 0.5 µM,82.2% (active) and 85.4% (active)
same,inhibition,[5]; [19],93.9% and 97.3%
same,inhibition,[5]; [20],110% and 105%
same,inhibition,[6]; [27],118% and 117%
same,inhibition,[6]; at 0.5 µM,79.8% (inactive) and 83.2% (active)
same,inhibition,[6]; [28],127% and 131%
same,inhibition,[7],101% (active) and 102% (active)
same,inhibition,[7]; [29],103% and 104%
same,inhibition,[7]; [30],100% and 101%
same,inhibition,[8]; at 0.5 µM,88.6% (active) and 47.7% (inactive)
same,inhibition,[8]; [31],89.3% and 57.8%
same,inhibition,[8]; [32],88% and 41.7%
same,inhibition,"[8]; single agent, at 0.05 µM",21.7% and -65.8%
same,inhibition,"[8]; single agent, at 5 µM",99.3% and 99%
OCCn1cc(-c2cnc3nnn(Cc4ccc5ncccc5c4)c3n2)cn1,liver cell % of control,[9],97.5% and 96.9% and 96.4%
same,parasite % of control,[9],74.3% (inactive) and 94.9% (inactive) and 55.7% (inactive)
CN(C)CC(C)(C)CNc1nn2c(-c3ccccc3)nnc2cc1C1CCC1,liver cell % of control,[9],58.5% and 89.5% and 101%
same,parasite % of control,[9],54.4% (inactive) and 60.7% (inactive) and 52.9% (inactive)
Cc1ccc2c(c1)C(=O)[C@]1(O)CCN(c3ccccc3)C1=N2,fold fluorescence,[10],7.57 [at 171 µM] (inactive)
O=C(c1cc(Cc2n[nH]c(=O)c3ccccc23)ccc1F)N1CCN(C(=O)C2CC2)CC1,inhibition,[1]; at 0.5 µM,0.5% (inactive) and -18.6% (inactive)
same,inhibition,[1]; [18],4.09% and -28.6%
same,inhibition,[1]; [19],-5.89% and -28.2%
same,inhibition,[1]; [20],10.2% and -13.4%
same,inhibition,[2]; at 0.5 µM,-22.2% (inactive) and -52% (inactive)
same,inhibition,[2]; [21],-38.6% and -22.3%
same,inhibition,[2]; [22],8.08% and -53.7%
same,inhibition,[3]; at 0.5 µM,0.63% (inactive) and 3.05% (inactive)
same,inhibition,[3]; [23],-2.67% and 1.02%
same,inhibition,[3]; [24],5.32% and 12.9%
same,inhibition,[4]; at 0.5 µM,3.95% (inactive) and -1.88% (inactive)
same,inhibition,[4]; [25],-15.9% and -18%
same,inhibition,[4]; [26],-0.831% and -12.7%
same,inhibition,[5]; at 0.5 µM,-13.1% (inactive) and -23.1% (inactive)
same,inhibition,[5]; [19],-6.19% and -20.5%
same,inhibition,[5]; [20],-14.1% and -19.5%
same,inhibition,[6]; [27],15.2% and -17.7%
same,inhibition,[6]; at 0.5 µM,3.2% (inactive) and -8.35% (inactive)
same,inhibition,[6]; [28],8.98% and -4%
same,inhibition,[7],4.09% (inactive) and -6.96% (inactive)
same,inhibition,[7]; [29],0.597% and -11.9%
same,inhibition,[7]; [30],7.1% and 3.7%
same,inhibition,[8]; at 0.5 µM,11% (inactive) and 18.2% (inactive)
same,inhibition,[8]; [31],2.64% and 8.45%
same,inhibition,[8]; [32],15.2% and 23.1%
same,inhibition,"[8]; single agent, at 0.05 µM",8.77% and 29.2%
same,inhibition,"[8]; single agent, at 5 µM",44.7% and 52.9%
Cc1cccc(-c2[nH]c(C(C)(C)C)nc2-c2ccc3c(c2)OCO3)n1,parasite load remaining,[11],33.2% (inactive)
same,viability,[11],61.8%
O=c1c(O)c(-c2cc(O)c(O)c(O)c2)oc2cc(O)cc(O)c12,period change,[12],-0.075 h (inactive)
same,survival,[13],2.42 (inactive)
same,parasite load remaining,[11],81.9% (inactive) and 74.4% (inactive)
same,viability,[11],106% and 74.8%
same,inhibition,[14],8% (inactive)
same,fluorescence ratio (interference),[15],1 (inactive)
same,outcome,[16],inactive
same,z-score,[17],-1.22 (inactive)
Cc1cccc(-c2[nH]c(C(C)(C)C)nc2-c2ccc3nccnc3c2)n1,inhibition,[14],-3% (inactive)
same,fluorescence ratio (interference),[15],1 (inactive)
same,outcome,[16],inactive
same,z-score,[17],-1.01 (inactive)
Cc1cn(-c2cc(NC(=O)c3ccc(C)c(Nc4nccc(-c5cccnc5)n4)c3)cc(C(F)(F)F)c2)cn1,liver cell % of control,[9],96.6% and 104% and 98.4%
same,parasite % of control,[9],40.6% (inactive) and 49.1% (inactive) and 89.8% (inactive)
CCC(=O)N1CCN(c2ccc(-n3c(=O)ccc4cnc5ccc(-c6cnc7ccccc7c6)cc5c43)cc2C(F)(F)F)CC1,liver cell % of control,[9],56.3% and 62.9% and 78.1%
